These results are taken from PubChem BioAssay (EPA / NIEHS).

In general, AC50 refers to the concentration giving half of the maximal activity seen.

The structures appear in SMILES notation. Calls of active or inactive are those of the source. How the source made its calls, unless noted: active means hit-call score of the fitted dose curve at least 0.9, where 1 is the maximum; inactive means score below 0.9.

Read-out in experiment [1]: Protein phosphatase 2A (PPP2R4), PTPA (gene 5524)
Briefly: LTEA_HepaRG_PPP2R4: Life Technologies and Expression Analysis (LTEA) Assay for Protein phosphatase 2A (PPP2R4) using HepaRG (AID 2283522). To be noted: mRNA level, 48 h; actives raise or lower the signal. The gist of the method: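 Cells were plated, cultured 48 h, switched to serum-free induction medium, then dosed for 48 h (8 points, max 100 uM, 0.5% DMSO). RNA was isolated and PPP2R4 expression measured by TaqMan qRT-PCR.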

Read-out in experiment [2]: solute carrier (SLC22A1), SLC22A1 (gene 6580)
Briefly: LTEA_HepaRG_SLC22A1: Life Technologies and Expression Analysis (LTEA) Assay for solute carrier (SLC22A1) using HepaRG (AID 2283524). The note with it: mRNA level, 48 h; actives raise or lower the signal. The method in brief: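 qRT-PCR readout (TaqMan, Fluidigm arrays) of SLC22A1 transcript, normalized to three housekeeping genes; bidirectional curve fit relative to 0.5% DMSO vehicle. Differentiated human HepaRG cells, 48 h chemical exposure, top concentration 100 uM, half-log steps, eight points.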

Read-out in experiment [3]: Pyruvate Dehydrogenase Kinase 4 (PDK4), PDK4 (gene 5166)
Briefly: LTEA_HepaRG_PDK4: Life Technologies and Expression Analysis (LTEA) Assay for Pyruvate Dehydrogenase Kinase 4 (PDK4) using HepaRG (AID 2283525). To be noted: mRNA level, 48 h; actives raise or lower the signal. The method in brief: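 HepaRG (human liver line), 48 h chemical exposure, 8-pt half-log CRC top 100 uM, 0.5% DMSO vehicle, duplicates. Readout: TaqMan qRT-PCR of PDK4 mRNA, housekeeping-normalized; gain/loss fit relative to DMSO baseline.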

Read-out in experiment [4]: NAD(P)H dehydrogenase [quinone] 1 (NQO1), NQO1 (gene 1728)
Briefly: LTEA_HepaRG_NQO1: Life Technologies and Expression Analysis (LTEA) Assay for NAD(P)H dehydrogenase [quinone] 1 (NQO1) using HepaRG (AID 2283526). To be noted: mRNA level, 48 h; actives raise or lower the signal. The method in brief:
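Transcript induction or suppression is quantified by qRT-PCR in human HepaRG liver cells dosed for 48 hours. Eight half-log concentrations topping at 100 uM are used, with 0.5% DMSO as vehicle and baseline.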

Read-out in experiment [5]: Nuclear factor erythroid 2-related factor 2 (Homo sapiens) (UniProt Q16236)
The experiment in a line: LTEA_HepaRG_NFE2L2: Life Technologies and Expression Analysis (LTEA) Assay for Nuclear factor erythroid 2-related factor 2 (NFE2L2) Transcription Factor using HepaRG (AID 2283527).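 On outcome: TaqMan qRT-PCR transcript level normalised to ACTB GAPDH and POLR2A housekeeping genes.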 The note with it: mRNA level, 48 h; actives raise or lower the signal. The method in brief: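 HepaRG, 48 h dosing, 8-pt half-log series from 100 uM in 0.5% DMSO, duplicates. Read-out: NFE2L2 mRNA by qRT-PCR (ACTB/GAPDH/POLR2A normalization). Bidirectional curve fit vs DMSO baseline.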

Read-out in experiment [6]: succinate dehydrogenase complex iron sulfur subunit B (SDHB), SDHB (gene 6390)
The experiment in a line: LTEA_HepaRG_SDHB: Life Technologies and Expression Analysis (LTEA) Assay for succinate dehydrogenase complex iron sulfur subunit B (SDHB) using HepaRG (AID 2283528). To be noted: mRNA level, 48 h; actives raise or lower the signal. The gist of the method: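 Readout is SDHB transcript level by qRT-PCR, normalised to three housekeeping genes and fitted bidirectionally against 0.5% DMSO vehicle. Human HepaRG cells were treated for 48 h at up to 100 uM.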

Read-out in experiment [7]: Signal transducer and activator of transcription 3 (Homo sapiens) (UniProt P40763)
The experiment in a line: LTEA_HepaRG_STAT3: Life Technologies and Expression Analysis (LTEA) Assay for Signal transducer and activator of transcription (STAT3) using HepaRG (AID 2283529). The note with it: mRNA level, 48 h; actives raise or lower the signal. The gist of the method: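 HepaRG, 48 h exposure, 8-pt half-log series (top 100 uM), 0.5% DMSO vehicle, duplicates. Readout: STAT3 transcript by Fluidigm qRT-PCR, housekeeping-normalized; bidirectional fit vs DMSO baseline.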

Read-out in experiment [8]: solute carrier (SLCO1B1), SLCO1B1 (gene 10599)
The experiment in a line: LTEA_HepaRG_SLCO1B1: Life Technologies and Expression Analysis (LTEA) Assay for solute carrier (SLCO1B1) using HepaRG (AID 2283530). To be noted: mRNA level, 48 h; actives raise or lower the signal. The gist of the method: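 Differentiated human HepaRG cells, plated 48 h, switched to serum-free induction medium and exposed in duplicate for 48 h to 8 half-log concentrations (top 100 uM) in 0.5% DMSO. SLCO1B1 mRNA by TaqMan qRT-PCR, normalized to ACTB/GAPDH/POLR2A.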

Read-out in experiment [9]: Transforming Growth Factor (TGFA), TGFA (gene 7039)
Briefly: LTEA_HepaRG_TGFA: Life Technologies and Expression Analysis (LTEA) Assay for Transforming Growth Factor (TGFA) using HepaRG (AID 2283532). The note with it: mRNA level, 48 h; actives raise or lower the signal. The gist of the method: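 qRT-PCR read-out of TGFA transcript, normalized to three housekeeping genes, fitted bidirectionally against 0.5% DMSO baseline. Human HepaRG cultures received chemicals for 48 h at eight half-log concentrations, top 100 uM.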

Read-out in experiment [10]: Transforming Growth Factor (TGFB1), TGFB1 (gene 7040)
The experiment in a line: LTEA_HepaRG_TGFB1: Life Technologies and Expression Analysis (LTEA) Assay for Transforming Growth Factor (TGFB1) Transporter using HepaRG (AID 2283533). The note with it: mRNA level, 48 h; actives raise or lower the signal. The gist of the method: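 Differentiated human HepaRG cells in serum-free induction medium were exposed in duplicate for 48 h to eight concentrations (top 100 uM, half-log steps, 0.5% DMSO). TGFB1 mRNA was quantified by qRT-PCR, normalized to ACTB, GAPDH, POLR2A, and fitted bidirectionally against DMSO.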

Read-out in the next experiment: TIMP1, TIMP1 (gene 7076)
Briefly: LTEA_HepaRG_TIMP1: Life Technologies and Expression Analysis (LTEA) Assay for TIMP1 using HepaRG (AID 2283534). The note with it: mRNA level, 48 h; actives raise or lower the signal. The gist of the method:
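Differentiated human HepaRG cells in serum-free induction medium were exposed 48 h to chemicals (8 half-log concentrations, top 100 uM, 0.5% DMSO). TIMP1 mRNA was quantified by TaqMan qRT-PCR, normalized to ACTB/GAPDH/POLR2A; bidirectional fit versus DMSO.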

Read-out in experiment [11]: Thyroid Hormone Responsive (THRSP), THRSP (gene 7069)
The experiment in a line: LTEA_HepaRG_THRSP: Life Technologies and Expression Analysis (LTEA) Assay for Thyroid Hormone Responsive (THRSP) using HepaRG (AID 2283536). The note with it: mRNA level, 48 h; actives raise or lower the signal. The method in brief:
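qRT-PCR read-out (Fluidigm TaqMan), housekeeping-normalized (ACTB/GAPDH/POLR2A). HepaRG, 48 h chemical exposure, 8-pt half-log series from 100 uM in 0.5% DMSO, duplicates. Bidirectional curve fit vs 0.5% DMSO baseline.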

Read-out in experiment [12]: Cellular tumor antigen p53 (Homo sapiens) (UniProt P04637)
Briefly: LTEA_HepaRG_TP53: Life Technologies and Expression Analysis (LTEA) Assay for Tumor Protein P53 (TP53) using HepaRG (AID 2283537). To be noted: mRNA level, 48 h; actives raise or lower the signal. The gist of the method:
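Read-out is TP53 transcript level by microfluidic qRT-PCR, normalised to three housekeeping genes and fitted bidirectionally against DMSO. Human HepaRG cells received compounds for 48 h, highest concentration 100 uM.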

Read-out in experiment [13]: UDP glucuronosyltransferase (UGT1A1), UGT1A1 (gene 54658)
The experiment in a line: LTEA_HepaRG_UGT1A1: Life Technologies and Expression Analysis (LTEA) Assay for UDP glucuronosyltransferase (UGT1A1) using HepaRG (AID 2283538). To be noted: mRNA level, 48 h; actives raise or lower the signal. The method in brief: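 Cells are plated, cultured 48 h, switched to serum-free induction medium, then dosed 48 h at eight concentrations (max 100 uM, 0.5% DMSO). RNA is isolated and UGT1A1 expression measured by qRT-PCR; changes versus DMSO are fitted in both directions.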

Experiment [14] can be described thus: LTEA_HepaRG_LDH_cytotoxicity: Cytotoxicity Assessment in the Life Technologies and Expression Analysis (LTEA) Assay (AID 2283563; active means hit-call score of the fitted dose curve at least 0.9, where 1 is the maximum;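 on AC50: LDH activity released into spent culture medium as a marker of cell death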). The gist of the method:
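Differentiated human HepaRG cells, plated 48 h beforehand, were switched to serum-free induction medium and exposed for 48 h to eight half-log concentrations (top 100 uM) in 0.5% DMSO. LDH was measured in spent medium; activity was fitted relative to DMSO vehicle.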

Read-out in experiment [15]: UDP glucuronosyltransferase (UGT1A6), UGT1A6 (gene 54578)
The experiment in a line: LTEA_HepaRG_UGT1A6: Life Technologies and Expression Analysis (LTEA) Assay for UDP glucuronosyltransferase (UGT1A6) using HepaRG (AID 2283539). The note with it: mRNA level, 48 h; actives raise or lower the signal. The gist of the method: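 Human HepaRG cells were dosed for 48 h in serum-free induction medium with 0.5% DMSO vehicle, eight-point half-log series from 100 uM, in duplicate. UGT1A6 mRNA was measured by qRT-PCR, normalized to ACTB, GAPDH, POLR2A, and fitted bidirectionally against DMSO.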

Chain of Cellular tumor antigen p53 (Homo sapiens) (P04637 whole entry, looked up): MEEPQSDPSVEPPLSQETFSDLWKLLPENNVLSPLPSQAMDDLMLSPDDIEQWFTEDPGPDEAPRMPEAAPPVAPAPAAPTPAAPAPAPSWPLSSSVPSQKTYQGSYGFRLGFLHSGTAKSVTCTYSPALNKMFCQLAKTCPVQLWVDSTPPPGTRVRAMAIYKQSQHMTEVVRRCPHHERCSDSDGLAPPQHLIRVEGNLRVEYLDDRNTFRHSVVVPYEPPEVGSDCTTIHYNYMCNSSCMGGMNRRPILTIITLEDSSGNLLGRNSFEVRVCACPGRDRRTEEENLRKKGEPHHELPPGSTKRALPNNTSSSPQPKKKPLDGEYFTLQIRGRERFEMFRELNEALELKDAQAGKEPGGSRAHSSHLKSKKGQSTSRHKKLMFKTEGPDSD
Chain of Nuclear factor erythroid 2-related factor 2 (Homo sapiens) (Q16236 whole entry, looked up): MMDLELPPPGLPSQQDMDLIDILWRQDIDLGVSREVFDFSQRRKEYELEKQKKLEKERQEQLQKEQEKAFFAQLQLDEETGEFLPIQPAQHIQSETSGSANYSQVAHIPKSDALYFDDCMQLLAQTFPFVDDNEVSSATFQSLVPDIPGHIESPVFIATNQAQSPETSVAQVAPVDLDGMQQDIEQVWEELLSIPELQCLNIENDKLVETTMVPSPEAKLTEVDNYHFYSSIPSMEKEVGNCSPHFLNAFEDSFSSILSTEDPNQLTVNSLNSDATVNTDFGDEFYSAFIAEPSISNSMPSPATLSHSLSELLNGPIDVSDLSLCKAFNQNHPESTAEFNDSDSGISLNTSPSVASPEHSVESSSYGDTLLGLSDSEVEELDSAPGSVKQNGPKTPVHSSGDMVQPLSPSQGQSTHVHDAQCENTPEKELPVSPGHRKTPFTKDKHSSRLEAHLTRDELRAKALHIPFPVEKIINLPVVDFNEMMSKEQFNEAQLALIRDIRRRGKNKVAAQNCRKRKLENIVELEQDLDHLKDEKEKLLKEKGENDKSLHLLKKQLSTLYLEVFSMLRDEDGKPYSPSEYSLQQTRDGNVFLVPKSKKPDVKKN
Chain of Signal transducer and activator of transcription 3 (Homo sapiens) (P40763 whole entry, looked up): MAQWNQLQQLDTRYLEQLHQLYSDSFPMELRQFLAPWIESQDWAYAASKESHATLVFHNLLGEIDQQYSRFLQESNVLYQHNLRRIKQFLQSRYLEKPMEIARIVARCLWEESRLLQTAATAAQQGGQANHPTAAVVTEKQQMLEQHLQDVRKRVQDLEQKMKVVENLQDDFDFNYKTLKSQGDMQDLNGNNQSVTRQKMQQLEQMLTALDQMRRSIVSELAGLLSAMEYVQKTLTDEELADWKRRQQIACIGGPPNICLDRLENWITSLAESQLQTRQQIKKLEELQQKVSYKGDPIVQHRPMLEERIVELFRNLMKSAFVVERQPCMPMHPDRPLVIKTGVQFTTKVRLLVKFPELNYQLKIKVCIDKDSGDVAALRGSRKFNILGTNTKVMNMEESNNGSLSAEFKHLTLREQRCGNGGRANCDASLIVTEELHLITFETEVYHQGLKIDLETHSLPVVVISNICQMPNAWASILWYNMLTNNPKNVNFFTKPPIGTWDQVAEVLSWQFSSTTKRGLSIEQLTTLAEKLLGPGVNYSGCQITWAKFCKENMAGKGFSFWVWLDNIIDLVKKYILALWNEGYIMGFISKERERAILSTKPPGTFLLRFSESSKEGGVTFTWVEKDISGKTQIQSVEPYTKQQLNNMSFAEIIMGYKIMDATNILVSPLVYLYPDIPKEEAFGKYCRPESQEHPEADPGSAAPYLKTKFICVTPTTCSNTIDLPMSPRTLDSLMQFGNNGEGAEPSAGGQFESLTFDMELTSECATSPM

For `C[C@H]1[C@H](c2ccc(Cl)cc2)SC(=O)N1C(=O)NC1CCCCC1`, the AC50 in [1] is 50 µM (active); in experiment [2], 50 µM (active); in [5] it was 73 µM (active); in [6] it was 26.7 µM (active); in experiment [8] it was 60.7 µM (active); in experiment [9], 69.5 µM (active). Further, the AC50 in experiment [10] was 50 µM (active); in [11], 90.2 µM (active); in experiment [12], 82.3 µM (active); in experiment [13], 88.6 µM (active). The outcome in experiment [3] is “inactive”; in experiment [4] it was “inactive”; in experiment [7], “inactive”; in the experiment with TIMP1, TIMP1 (gene 7076) it was “inactive”; in [14], “inactive”.
For the molecule `N#Cc1c(Cl)c(Cl)c(Cl)c(C#N)c1Cl`, the molecule was classed as inactive in [1], in [4], in experiment [5], in [6], in experiment [7] and in experiment [8]. In addition, the result in experiment [9], in experiment [10], in experiment [12], in experiment [13] and in [15] was inactive. Further, the AC50 in [2] was 61.5 µM (active); in experiment [3], 75.6 µM (active); with TIMP1, TIMP1 (gene 7076), 22.5 µM (active); in [11] it was 13.2 µM (active); in experiment [14], 50 µM (active).
In the case of `COP(=O)(OC)OC=C(Cl)Cl`, the molecule was classed as inactive in [1], in experiment [2], in experiment [3], in experiment [4], in [5] and in experiment [6]. For the same molecule, the outcome is “inactive” in experiment [7]; “inactive” in [8]; “inactive” in experiment [9]; “inactive” in experiment [10]; “inactive” with TIMP1, TIMP1 (gene 7076); “inactive” in experiment [11]. The molecule was classed as inactive in experiment [13] and in experiment [14].
On to `CN1CSC(=S)N(C)C1`, for which the outcome in experiment [1], in [2], in [3], in experiment [4], in [5] and in [6] was inactive. The outcome was “inactive” in experiment [7]; “inactive” in experiment [8]; “inactive” in [9]; “inactive” in [10]; “inactive” with TIMP1, TIMP1 (gene 7076); “inactive” in [11]. Besides, the call in experiment [12], in [13] and in experiment [14] was inactive.
For `O=C(O)CCCOc1ccc(Cl)cc1Cl`, the outcome in experiment [1], in experiment [2], in [4], in [5], in [6] and in experiment [7] was inactive. Besides, the outcome was “inactive” in experiment [8]; “inactive” in experiment [9]; “inactive” in experiment [10]; “inactive” in the experiment with TIMP1, TIMP1 (gene 7076); “inactive” in [11]; “inactive” in experiment [12]. For the same molecule, the outcome in experiment [14] was inactive. The half-maximal activity concentration (AC50) in [3] is 50.8 µM (active); in [13] it was 34.5 µM (active).
